PI5P4K alpha inh: blocks human PI5P4K alpha kinase activity. P48426. PI5P4Kalpha enzyme, ADP-Glo luminescence, 60 min; hits give low values. max response, %. 330,000 tested, 1.2% active; active = max response of -50% or lower; inconclusive = between -30% and -50%; inactive = -30% or higher; also: value at the top dose of about 77 µM; % is scaled to controls: 0 for no effect and ±100 for the full control effect
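ADP-Glo luminescence end-point after a 60 min room-temperature kinase reaction. PI5P4Kalpha and substrate in HEPES pH 7.4 buffer with EGTA, 0.1% CHAPS and 5% DMSO; ATP at 5 microM final.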
Pol kappa inh: blocks human DNA polymerase kappa activity. Q9UBT6. Potency, µM (doses to about 107 µM), without a hit: top-dose activity, negative = inhibition, actives largely listed as inhibitors. purified Pol kappa, fluorescent DNA synthesis assay, 10 min. 400,000 tested, 0.53% active; also: potency is read from the fitted curve at half-maximal effect; % is scaled to controls: 0 for no effect and ±100 for the full control effect
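Enzyme at 10 nM met test compounds for 15 min at room temperature. Substrate addition (50 nM final) began the reaction, which was monitored by fluorescence at 0 and 10 min.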
POLB inh: inhibitors of human DNA polymerase beta; P06746; Pol beta primer extension/strand displacement, fluorescence kinetic; Potency, µM (highest dose often 114 µM), without a hit: top-dose activity change, negative = inhibition, hits mostly inhibitors; 340,000 tested, 1.3% active; also: potency is read from the fitted curve at half-maximal effect; % is scaled to controls: 0 for no effect and ±100 for the full control effect
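Kinetic readout of DNA synthesis with strand displacement by Pol beta. Compound and 10 nM enzyme sit 15 min at room temperature; 50 nM substrate starts the reaction, read immediately and at 10 min.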
POLH inh: blocks human DNA polymerase eta activity. Q9Y253. recombinant Pol eta, fluorescent DNA replication assay. Potency, µM (top dose mostly 114 µM), inactives show at the highest dose activity change, negative = inhibition, hits mostly inhibitors. 390,000 tested, 1.2% active. AID 588591; also: potency is read from the fitted curve at half-maximal effect; % is scaled to controls: 0 for no effect and ±100 for the full control effect
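Pol eta (10 nM) was preincubated with compounds for 15 min at room temperature, after which fluorescent replication substrate (50 nM final) was added to start the reaction. Fluorescence was read kinetically at 0 and 10 min.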
Pol iota inh: DNA polymerase iota (human) inhibition; Q9UNA4; Pol iota fluorescent replication assay, 10 min; 390,000 tested, 1% active; Potency, µM (titrated, usually from 115 µM), for inactives: top-dose activity, negative = inhibition, actives largely listed as inhibitors; also: potency is read from the fitted curve at half-maximal effect
Target sequence (Q9UNA4 whole entry, looked up): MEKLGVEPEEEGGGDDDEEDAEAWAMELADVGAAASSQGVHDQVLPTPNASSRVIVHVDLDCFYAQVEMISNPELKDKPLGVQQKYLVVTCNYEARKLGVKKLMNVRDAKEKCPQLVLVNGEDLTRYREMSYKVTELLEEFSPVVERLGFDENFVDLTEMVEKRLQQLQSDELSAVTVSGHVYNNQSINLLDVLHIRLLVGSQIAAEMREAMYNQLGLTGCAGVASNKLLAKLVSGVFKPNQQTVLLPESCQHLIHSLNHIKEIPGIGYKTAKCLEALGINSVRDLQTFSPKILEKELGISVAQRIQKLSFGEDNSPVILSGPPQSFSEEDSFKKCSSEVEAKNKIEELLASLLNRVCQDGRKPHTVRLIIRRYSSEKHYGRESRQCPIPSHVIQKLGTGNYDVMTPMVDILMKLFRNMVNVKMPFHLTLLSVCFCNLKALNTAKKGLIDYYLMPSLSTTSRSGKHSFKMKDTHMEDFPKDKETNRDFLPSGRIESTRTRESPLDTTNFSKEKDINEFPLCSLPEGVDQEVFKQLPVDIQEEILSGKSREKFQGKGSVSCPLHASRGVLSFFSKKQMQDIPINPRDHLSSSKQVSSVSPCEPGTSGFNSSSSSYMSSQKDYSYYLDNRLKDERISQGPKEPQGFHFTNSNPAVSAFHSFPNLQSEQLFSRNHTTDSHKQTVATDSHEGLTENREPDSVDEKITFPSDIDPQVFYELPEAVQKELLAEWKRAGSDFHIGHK
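Pol iota at 10 nM preincubated 15 min with compounds at room temperature; reaction started with fluorescent substrate, 50 nM final. Fluorescence read kinetically at 0 and 10 min; buffer-only wells as negative control.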
WRN helicase inh-1: WRN helicase (human) inhibition; 360,000 tested, 0.46% active; WRN helicase unwinding, fluorescent forked duplex, kinetic; Q14191; Potency, µM (top dose mostly 114 µM), for inactives: at the highest dose activity change, negative = inhibition, usual class: inhibitors; also: potency is read from the fitted curve at half-maximal effect; % is scaled to controls: 0 for no effect and ±100 for the full control effect; nearly all actives have a fitted effect of over 55% in size
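WRN at 20 nM final preincubated with compound 15 min at room temperature; reaction started with 100 nM fluorophore/quencher forked duplex oligonucleotide and 2 mM ATP final. Unwinding followed kinetically by red fluorescence (ex 525, em 598 nm).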
WRN helicase inh-2: confirmation of human WRN helicase inhibitors; shares compounds with WRN helicase inh-1; WRN helicase DNA unwinding, fluorescence kinetic; Potency, µM (series often up to 57.1 µM), inactives show top-dose activity, negative = inhibition, usual class: inhibitors; 610 tested, 63% active; AID 720497; also: potency is read from the fitted curve at half-maximal effect; nearly all actives have a fitted effect of over 65% in size
TO displacement: counter-screen for WRN helicase inhibitors: DNA binding. AID 720499. Potency, µM (top dose mostly 57.1 µM), for the others: top-dose activity change, negative = inhibition, hits mostly inhibitors. thiazole orange DNA binding displacement, fluorescence. shares compounds with WRN helicase inh-1. 610 tested, 10% active;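 also: drop in dye fluorescence marks compound binding to DNA; potency is read from the fitted curve at half-maximal effect; % is scaled to controls: 0 for no effect and ±100 for the full control effect; nearly all actives have a fitted effect of over 60% in size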
BLM counter: counter-screen for WRN helicase inhibitors: human BLM helicase inhibition | Recombinant BLM helicase DNA unwinding, red fluorescence | Potency, µM (top dose mostly 57.1 µM), for the others: at the highest dose activity change, negative = inhibition, usual class: inhibitors | AID 720503 | shares compounds with WRN helicase inh-1 | 610 tested, 60% active; also: potency is read from the fitted curve at half-maximal effect; nearly all actives have a fitted effect of over 60% in size
Starred values were filed as active, the others as inactive; ? = inconclusive; . = no result given; [ ] = another dose, or the depositor's remark. Shown are actives, neighbours in structure and some others; about 2.8% of the full set was active somewhere. Unless noted, calls follow the shape of the dose curve; as a rule, active = well fitted curve in the direction sought with a large enough effect; inconclusive = small, poorly fitted or top-dose-only effect, or another doubt; inactive = no such curve, though single readings can be large; an effect the other way counts as inactive or inconclusive.

SMILES | PI5P4K alpha inh | Pol kappa inh | POLB inh | POLH inh | Pol iota inh | WRN helicase inh-1 | WRN helicase inh-2 | TO displacement | BLM counter
CN1/C(=C\C(=O)c2ccco2)C(C)(C)c2ccccc21 | . | -11.1% | 0.6% | -7.7% | ? | ? | -13.5% | -15.2% | -1.2%
COc1ccc(/C=N/NC(=O)c2ccccc2OC)cc1COc1ccccc1[N+](=O)[O-] | -12.4 | -1.1% | ? | -14.6% | -29.3% | ? | ? | -4.6% | -20.3%
COc1cc(/C=C2\C(=O)N(CCC#N)N=C2C)ccc1OCC(=O)Nc1ccccc1 | 2.3 | -18.1% | 24.8% | -3.0% | ? | ? | ? | -4.3% | 17.1µM*
ClC(Cl)(c1nnnn1-c1ccccc1)c1nnnn1-c1ccccc1 | ? | -4.9% | 3.2% | 2.0% | 14.1µM* | 6.31µM* | ? | 1.9% | ?
O=C(Nc1ccc2nc(SCC(=O)N3CCOCC3)sc2c1)c1cccc(Cl)c1 | . | 0.2% | 0.4% | -10.4% | 24.5% | . | . | . | .
CSc1nc(SCCO)c2sc3nc(-c4ccco4)c4c(c3c2n1)CC(C)(C)OC4 | . | -31.9% | 1.58µM* | 79.4µM* | 22.4µM* | 50.1µM* | 7.64µM* | 15.2µM* | 2.15µM*
CCCC[C@@H]1Cc2[nH][nH]c(=O)c2[C@H](c2ccc(C(C)C)cc2)O1 | -28.9 | . | . | . | . | -2.4% | . | . | .
O=C(NNC(=O)c1ccccc1O)c1ccc(S(=O)(=O)Nc2ccccc2)cc1 | -5.1 | -16.3% | . | -6.4% | 19.7% | -21.2% | . | . | .
Nc1ccc2nc(-c3cccc(-c4nc5ccc(N)cc5[nH]4)c3)[nH]c2c1 | -16.1 | 35.5µM* | ? | ? | ? | 39.8µM* | ? | 17.1µM* | ?
COc1ccc(N=C2NC(=O)/C(=C/c3ccco3)S2)cc1 | -27.3 | -20.2% | ? | -13.4% | ? | -8.2% | . | . | .
Cc1cc(Cl)c(OCCOCCN2CCCCC2)c(Br)c1 | -11.3 | -5.7% | 4.9% | 2.3% | 144.4% | ? | -2.3% | -1.6% | -14.6%
O=[N+]([O-])c1ccccc1CNCCCCCO | 2.7 | -2.6% | . | -25.0% | 31.6% | -2.6% | . | . | .
CCN1CCC(O)(/C=C/c2ccc(C(C)C)cc2)C(C(=O)/C=C/c2ccc(C(C)C)cc2)C1 (stereo unspecified) | -0.7 | -14.6% | . | -19.7% | 1.0% | 15.8µM* | -27.9% | -29.6% | ?
Cc1cccc(NCc2ccc(O)c3ncccc23)c1 | -17.3 | -14.5% | -0.8% | -1.6% | 39.7% | 6.0% | . | . | .
CN(C)CCC(=O)C(Cc1ccccc1)c1ccccc1 (stereo unspecified) | -4.9 | -18.8% | . | -3.1% | ? | 7.94µM* | -22.1% | -2.4% | -18.2%
N=C(N)c1ccc(N=Nc2c(O)ccc3c2[nH]c2ccccc23)cc1 | -71.0* | 79.4µM* | . | 39.8µM* | -9.8% | 11.2µM* | 8.57µM* | 24.1µM* | 19.2µM*
CCN1/C(=C/c2ccc3cc(C)ccc3[n+]2C)Sc2ccc3sccc3c21 | -23.8 | -33.4% | -1.4% | ? | ? | 89.1µM* | 0.341µM* | 0.215µM* | 0.681µM*
COc1cc(/C=N/Nc2nnc3c(n2)[nH]c2ccccc23)ccc1O | -2.2 | -5.9% | ? | ? | 39.8µM* | ? | ? | -13.6% | ?
COc1cc(SC)ccc1C(=O)Nc1c(C)cccc1C | 8.4 | -2.1% | -2.8% | -19.9% | 138.1% | -2.0% | . | . | .
CN(C(=O)Nc1ccccc1)C1CCCc2ccccc21 (stereo unspecified) | -3.2 | 0.0% | 5.2% | -22.5% | 0.4% | 0.7% | . | . | .

Assay outcomes (PubChem)
